This is a sample that favours compounds with a hit; in the whole collection about 1.5% have one here.
CCHF vOTU inh: blocks the CCHF virus ovarian tumor domain protease; inhibition, % at 11.5 µM; actives 0.55% (n = 370,000); AID 651958; CCHFV vOTU protease, Pep-AMC fluorescence; in the data active means inhibition above about 30%
Vc quorum ag: inducers of Vibrio cholerae quorum light production without autoinducers | V. cholerae BH1578 lux reporter, luminescence, 6 h | actives 0.16% (n = 350,000) | activation, % at 18.7 µM; in the data active means activation mostly above about 9.7%, no sharp cut-off
PrPC TRFRET: reduces human prion protein on the cell surface | actives 0.43% (n = 370,000) | inhibition, % at 13.8 µM | AID 720596 | P04156 | cell surface PrPC, TR-FRET read-out; in the data active means inhibition above about 24%
VHR inh abs: blocks human VHR1 dual specificity phosphatase; actives 0.52% (n = 290,000); P51452; recombinant VHR phosphatase, pNPP absorbance; inhibition, % at 13.3 µM; in the data active means inhibition above about 50%
Target sequence (P51452 whole entry, looked up): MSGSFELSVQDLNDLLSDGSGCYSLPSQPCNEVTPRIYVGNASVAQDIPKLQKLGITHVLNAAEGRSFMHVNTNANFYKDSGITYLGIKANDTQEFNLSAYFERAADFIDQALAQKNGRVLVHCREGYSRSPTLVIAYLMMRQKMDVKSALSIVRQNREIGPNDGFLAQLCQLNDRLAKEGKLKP
SSB-PriA inh: K. pneumoniae PriA-SSBct interaction inhibition; AlphaScreen SSBct-PriA binding, biotinylated peptide; inhibition, % at 33 µM; actives 0.6% (n = 430,000); in the data active means inhibition mostly above about 37%, no sharp cut-off; inactive means mostly below about 20%
TcdB inh: blocks C. difficile toxin B glycohydrolase activity | P18177 | TcdB glycohydrolase enzymatic assay, plate reader | inhibition, % at 9.99 µM | actives 0.24% (n = 350,000); in the data active means inhibition above about 10%
Numbers stand for hits; i = inactive; nt = no result given; + = active, no number; ! = repeats disagree.

SMILES	CCHF vOTU inh	Vc quorum ag	PrPC TRFRET	VHR inh abs	SSB-PriA inh	TcdB inh
COCCNC(=S)NNC(=O)c1ccccn1	nt	nt	nt	nt	156	nt
O=C(NCCc1ccoc1)Nc1ccccc1Cl	nt	nt	nt	nt	i	nt
O=C(c1ccc(-c2cccs2)cc1)N1CC[C@H](S(=O)(=O)c2ccc(Cl)cc2)C1	nt	nt	nt	nt	i	nt
CC(C)=NNc1ncnc2nc[nH]c12	i	i	i	nt	49.5	i
O=C(NCCc1ccc(N2CCCC2)cc1)C(=O)Nc1ccccc1	nt	nt	nt	nt	i	nt
O=C(Oc1c(CN2CCOCC2)cc(Cl)c2cccnc12)c1ccccc1F	i	i	i	i	58.3	i
C[C@H]1CN(C)CCN1CC1CCN(C(=O)c2ccco2)CC1	nt	nt	nt	nt	i	nt
COc1nn(C)cc1C(=O)N1CCN(C(=O)C2CC2c2cccs2)CC1 (stereo not drawn)	nt	nt	nt	nt	i	nt
O=C(Nc1ccccc1-c1cn2ccsc2n1)c1ccc(Cn2ccnc2)cc1	nt	nt	nt	nt	39.0	nt
O=C(NCCN1CCN(c2ccccc2F)CC1)c1ccco1	nt	nt	nt	nt	i	nt
NCC(=O)Nn1cnnc1CN	nt	nt	nt	nt	98	nt
COc1ccccc1CCNC(=O)CSc1ccc(-c2ccc3c(c2)OCO3)nn1	nt	nt	nt	nt	67	nt
CC(OC(=O)c1cc(O)c2ccccc2c1O)C(=O)Nc1ccc(C(N)=O)cc1 (stereo not drawn)	86	i	i	nt	i	i
CC(C)(Oc1ccc(Cl)cc1)C(=O)NCC1CCN(C(=O)c2ccoc2)CC1	nt	nt	nt	nt	i	nt
Cc1cc(C(=O)CSc2nc3ccccc3o2)c(C)n1CC1CCCO1 (stereo not drawn)	i	i	i	i	i	nt
CC(=O)c1ccc(NC(=O)C2=CC(c3ccc4c(c3)OCO4)=NS(=O)(=O)N2C)cc1	i	i	i	56	i	i
Cc1oc(-c2ccccc2F)nc1CS(=O)(=O)CC(=O)NCCN1CCCC1	i	i	i	52.7	i	i
C#CCOCCOCCOCCNc1nc(N2CCN(C(=O)C(Cc3cc4ccccc4[nH]3)n3cc(C(N)C(C)CC)nn3)CC2)nc(N2CCN(C(=O)C(Cc3cc4ccccc4[nH]3)n3cc(C(N)C(C)CC)nn3)CC2)n1 (stereo not drawn)	nt	i	nt	i	43	nt
Cc1ccc(S(=O)(=O)N2CCCN(C(=O)c3cc4ccccc4[nH]3)CC2)cc1	i	i	i	50	i	i
Oc1ccc(Cn2ccnc2)c2cccnc12	i	i	i	i	99	i
COc1ccc(OCC(=O)NC2CCCCCCC2)cc1	i	i	i	56	i	i
CN1CCN(c2cc(N3CCN(C(=O)c4ccco4)CC3)c3c4c(onc24)-c2ccccc2C3=O)CC1	nt	i	nt	i	76.7	nt
COC(=O)CCN(C(=O)c1ccc(N2CCCCC2)c([N+](=O)[O-])c1)c1ccccn1	i	i	i	i	i	i
COc1ccc(CC(=O)NCCSc2ncc(-c3ccc(F)cc3)[nH]2)cc1	nt	nt	nt	nt	i	nt
COc1ccc(S(=O)(=O)NCC2CCN(C3CCCC3)CC2)c(OC)c1	nt	nt	nt	nt	i	nt
SMILES	CCHF vOTU inh	Vc quorum ag	PrPC TRFRET	VHR inh abs	SSB-PriA inh	TcdB inh
O=[N+]([O-])c1cccnc1Sc1ccc(F)cc1	i	i	i	nt	42.4	i
CCN(CC)c1ccc(NC(=O)Cn2c(C(C)NC(=O)c3ccccc3)nc3ccccc32)cc1 (stereo not drawn)	i	i	i	55.4	i	i
CCOC(=O)c1cc(-c2ccc(N)cc2)sc1N	i	i	i	i	49.7	nt
O=C(NC1CCC(Oc2ncccn2)CC1)c1ccc(Br)o1 (stereo not drawn)	nt	nt	nt	nt	i	nt
COc1ccc(CCNc2nccn(-c3cccc(Cl)c3C)c2=O)cc1OC	nt	nt	nt	nt	32	nt
Cc1ccc(N(C(=O)CCC(=O)Nc2cc(C)on2)C(C(=O)NC2CCCC2)c2cccs2)cc1 (stereo not drawn)	i	i	i	i	i	nt
CCc1ccc(Nc2n[n+](-c3ccccc3)c(-c3ccc(C(=O)O)cc3)s2)cc1	i	i	i	i	i	i
O=C(N/N=C/c1cccs1)c1cc(-c2ccc3ccccc3c2)n[nH]1	i	i	i	i	nt	nt
COc1cc(/C=N/NC(=O)CCN2CCCCC2)ccc1O	i	i	i	i	nt	10
COc1ccc(C)cc1Nc1n[n+](-c2ccccc2)c(-c2ccc(NC(C)=O)cc2)s1	i	i	i	i	47	nt
CCOC(=O)c1oc2c(c1C)C(=O)CCC2	i	i	i	i	i	nt
Cn1c(=O)oc2cc(S(=O)(=O)N3CCC(C(=O)N4CCN(c5ccccc5)CC4)CC3)ccc21	i	i	i	i	i	i
CCn1c(SCC(=O)Nc2ccc(Cl)cc2)nc2nc3c(cc2c1=O)CCCC3	i	i	i	59.9	i	nt
CC(C)OC(=O)C(=O)NNc1ccccc1	i	i	i	i	i	15
Cc1ccc(S(=O)(=O)/N=C2/C=C(C3C(=O)CC(C)(C)CC3=O)C(=O)c3ccccc32)cc1	108	i	i	i	nt	nt
CCc1ccc(CCC(=O)Nc2ncc(Cc3ccccc3Cl)s2)o1	i	i	i	59.9	i	i
CC(C)Cc1[nH]c(=O)c(C#N)c2c1CCC2	i	i	i	i	i	50
COc1ccc2[nH]cc(S(=O)(=O)c3ccc(F)cc3)c(=O)c2c1	i	i	i	i	104	i
COc1cc(C(=O)Nc2ccc3c(c2)OCCO3)c(-n2cnnn2)cc1OC	i	i	i	i	i	nt
O=c1nc(NN=Cc2ccccn2)cn[nH]1	nt	nt	nt	nt	81.5	nt
Nc1ncn([C@@H]2O[C@H](CO)[C@@H](O)[C@H]2O)c(=O)n1	i	i	42	nt	i	i
CC(=O)Nc1cccc2ncccc12	i	i	i	i	i	i
Cc1nn2c(=O)c3cc(-c4ccccc4)sc3nc2c2ccccc12	nt	nt	nt	nt	i	nt
CCOCCCNC(=O)c1cc2cc3cc(OC)ccc3nc2o1	i	i	i	53	i	i
Cc1cccn2c(=S)[nH]nc12	i	i	i	nt	i	16
SMILES	CCHF vOTU inh	Vc quorum ag	PrPC TRFRET	VHR inh abs	SSB-PriA inh	TcdB inh
Cc1cc(N/N=C/c2ccc(O)cc2)c2cccc(C)c2n1	i	i	i	i	nt	11
CCOc1nn(CC)cc1C(=O)Nc1ccccc1SC	nt	nt	nt	nt	i	nt
CC(=NNC(=O)CCC1C(=O)NN=C1C)c1ccc([N+](=O)[O-])cc1 (stereo not drawn)	nt	nt	nt	nt	i	nt
O=S(=O)(c1ccc(Cl)cc1)N1CCN(Cc2ccc(O)c3ncccc23)CC1	i	i	i	i	i	i
COc1cccc(COC(=O)c2nnn(-c3ccccc3OC)c2C)c1	nt	nt	nt	nt	i	nt
COc1ccccc1-n1ncc2c(C)nnc(SCC(=O)NCc3ccccc3Cl)c21	nt	nt	nt	nt	89!	nt
CCOc1ccc2nc(N3CCC(C(=O)NC4CCCCC4)CC3)sc2c1	i	i	i	i	i	i
CCCCCCC1C(C#N)=C(N)OC2=C1C(=O)CC(C)(C)C2 (stereo not drawn)	i	i	i	i	i	i
CCCS(=O)(=O)N1CCCC(C(=O)NCCCN(CC)c2cccc(C)c2)C1 (stereo not drawn)	i	+	i	i	i	nt
Cn1ccc(C(=O)Nc2nnc(-c3ccsc3)o2)n1	nt	nt	nt	nt	i	nt
COCC#Cc1ccc2c(c1)O[C@H](CN(C)C(=O)CC1CC1)[C@@H](C)CN([C@H](C)CO)S2(=O)=O	nt	nt	nt	nt	nt	12.0
C[C@@H]1CN([C@@H](C)CO)C(=O)c2c(c3ccccc3n2C)-c2ccccc2CO[C@@H]1CN(C)C	nt	nt	nt	nt	nt	19.8
